PubChem BioAssay (NCATS)
Unmarked numbers belong to inactive results. Records with an inconclusive call do not appear. A call without a number means that no potency is given here. Where a structure was tested more than once in an assay, its records may differ in their call. Active and inactive are the calls of the source. Unless noted, the call rests on the fitted dose curve; in most records, active means well fitted curve in the direction sought with a large enough effect; inconclusive means small, poorly fitted or top-dose-only effect, or another doubt; inactive means no such curve, though single readings can be large; an effect the other way counts as inactive or inconclusive.

Tests used:
[1] = target: Rap guanine nucleotide exchange factor 3 (Homo sapiens) (UniProt O95398); experiment: Confirmatory qHTS for agonist of cAMP-regulated guanine nucleotide exchange factor 3 (EPAC1) (AID 1645881);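 further: EPAC1 catalysed release of BODIPY-GDP from Rap1B seen as fluorescence loss; nearly all actives have a fitted effect of over 75% in size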
Rap guanine nucleotide exchange factor 3 (Homo sapiens), sequence (O95398 whole entry, looked up): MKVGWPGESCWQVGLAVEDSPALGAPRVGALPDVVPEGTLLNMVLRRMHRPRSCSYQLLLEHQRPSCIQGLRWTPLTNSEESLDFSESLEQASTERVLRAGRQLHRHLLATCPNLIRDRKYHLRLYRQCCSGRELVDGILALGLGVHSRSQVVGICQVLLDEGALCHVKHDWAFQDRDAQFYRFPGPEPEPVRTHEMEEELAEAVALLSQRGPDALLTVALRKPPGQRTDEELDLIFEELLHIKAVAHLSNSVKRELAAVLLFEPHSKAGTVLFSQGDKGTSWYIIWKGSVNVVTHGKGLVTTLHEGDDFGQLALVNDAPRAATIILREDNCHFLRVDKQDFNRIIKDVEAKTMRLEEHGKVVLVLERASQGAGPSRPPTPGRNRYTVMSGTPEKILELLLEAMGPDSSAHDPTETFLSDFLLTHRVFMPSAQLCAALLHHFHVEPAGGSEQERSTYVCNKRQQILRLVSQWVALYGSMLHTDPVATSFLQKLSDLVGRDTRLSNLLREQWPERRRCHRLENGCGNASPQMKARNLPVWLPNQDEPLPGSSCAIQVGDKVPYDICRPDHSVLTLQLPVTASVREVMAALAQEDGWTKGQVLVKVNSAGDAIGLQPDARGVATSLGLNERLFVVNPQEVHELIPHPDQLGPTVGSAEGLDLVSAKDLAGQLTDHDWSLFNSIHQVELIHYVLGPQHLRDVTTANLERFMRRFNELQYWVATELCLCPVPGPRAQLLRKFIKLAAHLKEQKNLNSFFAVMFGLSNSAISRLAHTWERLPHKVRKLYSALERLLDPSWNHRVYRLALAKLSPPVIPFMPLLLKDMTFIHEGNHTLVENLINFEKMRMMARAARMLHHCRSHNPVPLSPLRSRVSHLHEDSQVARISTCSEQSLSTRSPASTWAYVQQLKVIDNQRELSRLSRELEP

[2] = target: Rap guanine nucleotide exchange factor 4 (Homo sapiens) (UniProt Q8WZA2); experiment: Confirmatory qHTS for agonist of cAMP-regulated guanine nucleotide exchange factor 4 (EPAC2) (AID 1645884);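 further: nucleotide exchange releases bodipy-GDP from Rap1 and this lowers its fluorescence; nearly all actives have a fitted effect of over 65% in size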
Rap guanine nucleotide exchange factor 4 (Homo sapiens), sequence (Q8WZA2 whole entry, looked up): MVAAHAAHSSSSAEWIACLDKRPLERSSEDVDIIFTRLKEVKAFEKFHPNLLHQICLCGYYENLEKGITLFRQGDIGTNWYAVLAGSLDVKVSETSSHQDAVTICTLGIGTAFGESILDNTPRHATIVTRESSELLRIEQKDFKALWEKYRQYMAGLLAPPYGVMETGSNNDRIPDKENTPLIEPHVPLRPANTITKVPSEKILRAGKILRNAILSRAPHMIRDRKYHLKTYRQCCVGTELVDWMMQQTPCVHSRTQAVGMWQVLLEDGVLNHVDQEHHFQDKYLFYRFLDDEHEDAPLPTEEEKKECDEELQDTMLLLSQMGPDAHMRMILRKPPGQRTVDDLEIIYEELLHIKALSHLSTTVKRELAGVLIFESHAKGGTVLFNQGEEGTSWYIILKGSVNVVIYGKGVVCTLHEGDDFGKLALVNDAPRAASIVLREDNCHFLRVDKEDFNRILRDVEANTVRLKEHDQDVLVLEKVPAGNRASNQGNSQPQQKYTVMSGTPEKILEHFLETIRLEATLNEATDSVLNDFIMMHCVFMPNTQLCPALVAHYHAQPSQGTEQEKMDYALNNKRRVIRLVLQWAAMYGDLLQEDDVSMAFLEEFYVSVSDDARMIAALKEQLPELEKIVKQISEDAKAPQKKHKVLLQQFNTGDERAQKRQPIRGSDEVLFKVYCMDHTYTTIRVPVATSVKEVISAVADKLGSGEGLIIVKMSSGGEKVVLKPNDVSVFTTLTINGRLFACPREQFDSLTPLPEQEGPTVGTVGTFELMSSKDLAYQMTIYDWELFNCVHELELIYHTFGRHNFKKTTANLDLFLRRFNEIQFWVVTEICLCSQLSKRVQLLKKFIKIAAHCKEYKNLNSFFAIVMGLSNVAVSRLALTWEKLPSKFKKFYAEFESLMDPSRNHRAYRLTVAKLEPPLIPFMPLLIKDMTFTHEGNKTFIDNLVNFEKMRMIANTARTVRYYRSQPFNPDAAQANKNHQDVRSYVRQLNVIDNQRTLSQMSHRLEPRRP

[3] = target: Rap guanine nucleotide exchange factor 3 (Homo sapiens) (UniProt O95398); experiment: Confirmatory qHTS for antagonist of cAMP-regulated guanine nucleotide exchange factor 3 (EPAC1) (AID 1645880); further: nearly all actives have a fitted effect of over 55% in size
Outline: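 Nucleotide exchange uses 100 nM EPAC1, 250 nM RAP1B-BODIPY-GDP and 50 uM GDP, with compounds in a concentration-titration series. After 5 min at room temperature, fluorescence (480 nm ex/540 nm em) is read every 5 min for 30 min. Data are normalized to control ATA and DMSO.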

[4] = target: Rap guanine nucleotide exchange factor 4 (Homo sapiens) (UniProt Q8WZA2); experiment: Confirmatory qHTS for antagonist of cAMP-regulated guanine nucleotide exchange factor 4 (EPAC2) (AID 1645885); further: nearly all actives have a fitted effect of over 25% in size; further: potency means the concentration at half of the fitted maximal effect
[5] = Confirmation and Secondary Assay for Modulators of Hemoglobin Beta Chain Splicing at IVS2 654 locus (AID 910);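 further: per-well total GFP intensity by laser scanning cytometry after 2-day treatment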
Outline: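 HeLa cells stably carrying EGFP interrupted by mutant beta-globin IVS2-654 intron (CMV-driven) were treated with compound for 2 days at 37C; corrected splicing was scored as total peak GFP intensity per well (488 nm excitation, 500-520 nm emission).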

[6] = Confirmation and Secondary Assay for Modulators of Hemoglobin Beta Chain Splicing at IVS2 705 locus (AID 930);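 further: HeLa cells stably expressing the EGFP-705 splicing reporter; GFP fluorescence per well restored by corrected splicing of the IVS2-705 intron in EGFP; series mostly up to about 46 µM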
Outline: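 Stable HeLa line with EGFP disrupted by mutant beta-globin intron 2 (705). Overnight attachment, then 2 days of compound at 37C, 5% CO2. Signal: peak GFP intensity summed over objects 5-250 µm.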

[7] = target: DNA repair nuclease/redox regulator APEX1 (Homo sapiens) (UniProt P27695); experiment: qHTS Validation Assay for Inhibitors of the Human Apurinic/apyrimidinic Endonuclease 1 (APE1) (AID 1705;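 further: TAMRA fluorescence gain over two minutes as APE1 cuts a quenched THF abasic duplex; series mostly up to about 57 µM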)
DNA repair nuclease/redox regulator APEX1 (Homo sapiens), sequence (P27695 whole entry, looked up): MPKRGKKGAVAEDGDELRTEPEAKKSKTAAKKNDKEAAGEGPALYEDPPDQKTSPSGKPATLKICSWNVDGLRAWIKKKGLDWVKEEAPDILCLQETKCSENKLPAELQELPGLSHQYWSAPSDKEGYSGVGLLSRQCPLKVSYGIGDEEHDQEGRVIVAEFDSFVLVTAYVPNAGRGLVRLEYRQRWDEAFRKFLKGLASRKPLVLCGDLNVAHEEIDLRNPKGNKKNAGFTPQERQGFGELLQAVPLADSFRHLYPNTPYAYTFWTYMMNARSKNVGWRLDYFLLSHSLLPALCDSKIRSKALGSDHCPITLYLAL
Outline: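 Substrate: 50 nM final fluorophore/quencher THF-abasic duplex. Enzyme preincubated with compounds 15 min, RT. Progress derived from fluorescence difference, third minus first kinetic read.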

[8] = Counterscreen for APE1 Inhibitors: Fluorescent Dye Displacement Validation Assay (AID 1707)
Outline: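 Assay buffer: Tris-HCl pH7.5 with 50mM NaCl, 2 mM MgCl2, 0.01% Tween-20. Dye 250 nM, duplex 50 nM final. Readout: decrease in ThO endpoint fluorescence, 480 nm excitation, 540 nm emission.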

[9] = target: Endonuclease 4 (Escherichia coli (strain K12)) (UniProt P0A6C1); experiment: Counterscreen for APE1 Inhibitors: qHTS Validation Assay for Inhibitors of Endonuclease IV (AID 1708)
Outline: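 Concentration-response counterscreen run identically to the APE1 assay: 15 min room-temperature preincubation of 2 nM enzyme with compound, reaction started with 50 nM quenched abasic DNA, progress taken from kinetic fluorescence.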

[10] = qHTS for differential inhibitors of proliferation of Plasmodium falciparum line 7G8 (AID 1815);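 further: parasite growth measured after three days of incubation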; further: potency means the concentration at half of the fitted maximal effect
[11] = qHTS for differential inhibitors of proliferation of Plasmodium falciparum line GB4 (AID 1816); settings: Potency: Plasmodium falciparum GB4 proliferation inhibition;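 further: parasite growth measured after 72 h incubation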; further: potency means the concentration at half of the fitted maximal effect
[12] = qHTS for differential inhibitors of proliferation of Plasmodium falciparum line D10 (AID 1877);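 further: parasites grown with compound for 72 h before DNA staining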; further: potency means the concentration at half of the fitted maximal effect
[13] = qHTS for differential inhibitors of proliferation of Plasmodium falciparum line Dd2 (AID 1882); settings: Potency: Plasmodium falciparum Dd2 proliferation inhibition; further: nearly all actives have a fitted effect of over 65% in size; further: potency means the concentration at half of the fitted maximal effect
Outline: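 Dd2-infected erythrocytes (0.3% parasitemia, 2.5% hematocrit final) incubated with compound 72 h at 37 C, 5% CO2; lysed with saponin/Triton buffer containing SYBR Green I, incubated overnight in the dark, then read by fluorescence (485/535 nm). Normalized to 0.29 uM artemisinin and DMSO.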

[14] = qHTS for differential inhibitors of proliferation of Plasmodium falciparum line W2 (AID 1883); settings: Potency: Plasmodium falciparum W2 proliferation inhibition;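 further: parasites grown with compound for 72 h before lysis and staining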; further: potency means the concentration at half of the fitted maximal effect
[15] = qHTS for differential inhibitors of proliferation of Plasmodium falciparum line HB3 (AID 1886); settings: Potency: Plasmodium falciparum HB3 proliferation inhibition;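 further: parasites grown with compound for 72 h before SYBR Green readout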; further: potency means the concentration at half of the fitted maximal effect
[16] = qHTS Assay for Identification of Small Molecule Agonists for Hypoxia Response Element Signaling Pathway (AID 914; active means well fitted activation curve with a large enough effect in the signal ratio, with a control signal flat, not every such curve was filed as active; the % refers to the signal ratio); settings: ME-180 (cervical carcinoma) HRE-bla reporter, beta-lactamase ratio, CoCl2, 17 h; activation: active compounds read high
Outline: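 Reporter activity (beta-lactamase, CCF4 460nm/530nm ratio) in HRE-bla ME-180 cells is recorded after 17 h compound exposure with EC50 CoCl2 at 37 degrees Celsius. AC50 values come from titration data.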

[17] = qHTS assay for cell viability of HEK293 cells (AID 743288); settings: ATP luminescence (CellTiter-Glo), 18 h; max response: active compounds read low; further: nearly all actives have a fitted effect of over 50% in size; further: potency means the concentration at half of the fitted maximal effect
Outline: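 Luminescent ATP quantitation served as the viability read-out. Cells (parental HEK293, 2,000/well) received compounds after at least 5 h at 37 C and were exposed for 18 h before a 30 min room-temperature reagent step.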

[18] = qHTS for inhibitors of ER calcium dysfunction: SERCaMP assay screened against the NCATS CANVASS Library (AID 1347393); further: nearly all actives have a fitted effect of over 40% in size; further: potency means the concentration at half of the fitted maximal effect
Outline: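 qHTS in SH-SY5Y reporter cells: 16 h compound pretreatment, 4 h thapsigargin, then secreted Gaussia luciferase measured by luminescence.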

[19] = Redox Reaction Profiling qHTS: Assay Interference Panel against the NCATS CANVASS Library (AID 1347401); further: potency means the concentration at half of the fitted maximal effect
Outline: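 Resazurin (5 uM) conversion to resorufin measured with 200 uM DTT in 50 mM HEPES pH 7.3, 50 mM NaCl. Compounds tested in 11-point qHTS series. Fluorescence (ex 525/em 598 nm) read before and after 15 min dark incubation.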

[20] = qHTS for inhibitors of Rabies Virus screened against the NCATS CANVASS Library (AID 1347402; calls by dose curve; further: series mostly up to about 46 µM)

With `C=C(C)CN1CC[C@@]23c4c5ccc(O)c4O[C@H]2c2[nH]c4ccccc4c2C[C@]3(O)[C@@H]1C5` the outcome [1] was “inactive” and the outcome [2] was “inactive”.
For `CN1Cc2ccccc2[C@@H]2c3cccc4[nH]cc(c34)C[C@H]21`, the Potency [3] was “inactive”, the outcome [1] was “inactive” and the outcome [2] was “inactive”. For the same molecule, the Potency [4] was “inactive”.
For `CN1C(=O)CCS(=O)(=O)[C@H]1c1ccc(Cl)cc1`, the Potency [5] was “inactive” and the outcome [6] was “inactive”.
With `CN1CCc2cc(O)cc3c2C1Cc1ccc(O)c(O)c1-3` (stereo unspecified) the Potency [7] was “inactive”, the Potency [8] was “inactive” and the outcome [9] was “inactive”. The Potency [10] was 8.91 µM (active), the Potency [11] was 8.91 µM (active) and the Potency [12] was 12.6 µM (active). For the same molecule, the Potency [13] was 8.91 µM (active), the Potency [14] was 6.31 µM (active) and the Potency [15] was 12.6 µM (active).
For `CCCn1c(C)c(C(=O)c2cccc3ccccc23)c2ccccc21`, the Potency [3] was “inactive”, the outcome [1] was “inactive” and the outcome [2] was “inactive”.
With `N#CC(C#N)=Cc1ccc([N+](=O)[O-])c(O)c1` the Potency [7] was “inactive”, the Potency [8] was “inactive” and the outcome [9] was “inactive”. The Potency [10] was “inactive”, the Potency [11] was “inactive” and the Potency [12] was “inactive”. The Potency [13] was “inactive”, the Potency [14] was “inactive” and the Potency [15] was “inactive”.
Work on `Cc1o[nH]c(=O)c1C[C@H](N)C(=O)O` yielded an activation [16] of 7.13%.
With `CC1OC(=O)C(C(C)C)NC(=O)C(C(C)C)OC(=O)C(C(C)C)NC(=O)C(C)OC(=O)C(C(C)C)NC(=O)C(C(C)C)OC(=O)C(C(C)C)NC(=O)C(C)OC(=O)C(C(C)C)NC(=O)C(C(C)C)OC(=O)C(C(C)C)NC1=O` (stereo unspecified) the Potency [5] was “inactive” and the outcome [6] was “inactive”.
With `O=C1CS[C@@H](c2ccccc2Cl)c2cc(Cl)ccc2N1` the Potency [3] was “inactive” and the Potency [4] was 49.4 µM (active).
With `Cc1ccc(C[N+](C)(C)C)o1` the Potency [5] was “inactive” and the outcome [6] was “inactive”.
For `CN1CCN(C(=O)O[C@@H]2c3nccnc3C(=O)N2c2ccc(Cl)cn2)CC1`, the Potency [5] was “inactive” and the outcome [6] was “inactive”.
Molecule `CN1[C@@H]2CC[C@H]1CC(O[C@@H](c1ccccc1)c1ccc(Cl)cc1)C2` (stereo partly specified) has an activation [16] of -9.36%.
In the case of `NC[C@H](CP(=O)(O)O)c1ccc(Cl)cc1`, the activation [16] was -2.39%.
For `CC(C)(c1ccc(OCC2CO2)cc1)c1ccc(OCC2CO2)cc1` (stereo unspecified), the Potency [17] was 70.8 µM (active) and the max response [17] was -24%.
With `CC(=O)N[C@H]1CCN2CCC[C@H]12` the Potency [18] was “inactive”, the Potency [19] was 63.2 µM (active) and the outcome [20] was “inactive”.
With `CO[C@@H](/C=C/CC/C=C/C(=O)O)[C@@H](O)[C@H](C)[C@@H](O)/C(C)=C/[C@H](C)C(=O)CCCC1CC(=O)NC(=O)C1` the Potency [18] was “inactive”, the Potency [19] was “inactive” and the outcome [20] was “inactive”.
With `CNCCc1c[nH]c2ccccc12` the activation [16] was -14%, the Potency [18] was “inactive” and the Potency [19] was “inactive”. The outcome [20] was “inactive”.
In the case of `COc1ccc(C23Oc4cc(OC)cc(OC)c4[C@](O)([C@H](c4ccccc4)C2C(=O)NCCCCNC(=O)c2ccccc2)[C@@H]3O)cc1` (stereo partly specified), the Potency [19] was “inactive” and the outcome [20] was “inactive”.
With `CCC[C@H]1CC[C@H]2[C@H](C)CCC[C@H]2N1` the Potency [18] was “inactive” and the outcome [20] was “inactive”.
For `C(=C/c1ccccc1)/CN1CCN(CCOC(c2ccccc2)c2ccccc2)CC1`, the Potency [3] was “inactive”, the outcome [1] was “inactive” and the Potency [4] was “inactive”.
In the case of `CNCCc1ccc(O)cc1`, the Potency [18] was “inactive”, the Potency [19] was “inactive” and the outcome [20] was “inactive”.
For `COC(=O)C1=C2Nc3ccccc3[C@@]23CCN2CC(C(C)=O)C1C[C@H]23` (stereo partly specified), the Potency [18] was 17.2 µM (active), the Potency [19] was “inactive” and the outcome [20] was “inactive”.
With `Cc1ccc2cc3c(ccc4ccccc43)c3c2c1CC3` the max response [17] was -7.81%.
